37 compounds from ChEMBL document CHEMBL1157539, “Thousands of chemical starting points for antimalarial lead identification” (Nature, 2010) can be followed below.

As usually defined, the Inhibition is the change of the read-out against control, counted positive when it falls.

In the assay the test system is HepG2. Briefly: GSK_TCMDC: Percent inhibition of human HepG2 cell line. Test compounds present at 10uM. In kind it is functional.
In the case of `CC(C)(C)OC(=O)NCc1ccc(Nc2nnc(-c3cccc(C(=O)NCCC(c4ccccc4)c4ccccc4)c3)o2)cc1`, the Inhibition is given as 0%.
`Clc1ccccc1CNc1noc(-c2sccc2Br)n1`: the Inhibition amounted to 0%.
`COC(=O)C(NC(=O)c1ccc(-c2ccc(-c3nc4ccccc4[nH]3)s2)cc1)c1ccc(O)cc1` (configuration not stated): the Inhibition came to 99%.
As for `NCC1CCCN1Cc1cccc(-c2ccc(-c3nc4cc(C(F)(F)F)ccc4[nH]3)s2)c1.O=C(O)C(F)(F)F` (configuration not stated), the figure is 17%.
Compound `CC(C)(C)c1ccc(NC(=O)c2cccc(CN3CCN(Cc4cccc(O)c4)CC3)c2)cc1.O=C(O)C(F)(F)F` gave an Inhibition of 28%.
`Cl.Nc1c2c(nc3ccc(NC(=O)Cc4ccccc4)cc13)CCCC2` showed an Inhibition of 9%.
The figure for `Cc1ccc(O)c(-c2cc(C(=O)Nc3ccc(S(=O)(=O)N4CCCCCC4)cc3)[nH]n2)c1` is 25%; for `COc1cc2ncnc(Nc3ccc4nc(-c5ccccc5)[nH]c4c3)c2cc1OC.Cl` it is 15%.
As for `CCCCCCCn1c(=N)n(CC(O)c2ccc(Cl)c(Cl)c2)c2ccccc21.Cl` (configuration not stated), the figure is 99%; as for `CCN1CCC(N(Cc2ccc(-c3ccc(C(F)(F)F)cc3)cc2)C(=O)Cn2nc(C)c(=O)cc2SCc2ccc(F)cc2)CC1.O=C(O)C(O)C(O)C(=O)O`, 77%.
Take `COc1ccc(CNCc2cccc(-c3cccc(-c4nc5cc(F)ccc5[nH]4)c3)c2)cc1.O=C(O)C(F)(F)F`: the Inhibition is reported as 18%.
As for `O=C(NCCc1ccccc1)N(Cc1ccccc1-c1ccc(CNC2CCCC2)cc1)C1CCN(Cc2ccccc2)CC1.O=C(O)C(F)(F)F`, the figure is 96%.
The figure for `Cc1ccc(O)cc1Nc1ccnc2ccc(-c3csc(CNCCN4CCOCC4)n3)cc12` is 0%; for `CCC(C)c1ccc(NC(=O)c2ccc(S(=O)(=O)Nc3ccc(OC)c(N4CCN(CC5CC5)CC4)c3)cc2)cc1.O=C(O)C(F)(F)F` (configuration not stated) it is 24%; for `Cc1cccc2nc(-c3cccc(-c4ccc(NC(=O)CC5NC(=O)c6ccccc65)cc4)c3)[nH]c12` (configuration not stated) it is 30%.
As for `Cn1cncc1C(=O)Nc1cccc(-c2csc(-c3nc4ccccc4[nH]3)c2)c1`, the figure is 15%.
In turn, `CC(=O)O.Cc1cc(F)ccc1[C@H]1CNCCN1C(=O)N(C)[C@@H](C)c1cc(C(F)(F)F)cc(C(F)(F)F)c1` yielded an Inhibition of 20%.
`CCCCCCC(C)c1cc(OCCN(CC)CC)c2c(c1)OC(C)(C)C=C2c1ccncc1.Cl` (configuration not stated): the Inhibition turned out to be 14%.
For `Cc1cc(N(C)C)nc(Nc2ccc(NC(=O)C3CCCCC3)cc2)n1`, the Inhibition is 3%.
The figure for `COc1ccc(CCc2ccc(-c3c(C)[nH]c(C)c(Cl)c3=O)cc2)cc1` is 0%; for `CCCc1c(Cl)cc(CNCCCNc2nc3ccncc3[nH]2)cc1Cl` it is 23%.
As for `CC(C)N1CCN(CCCCNc2c3ccccc3nc3ccccc23)CC1.Cl`, the figure is 38%; as for `c1cncc(-c2cccc(CNc3nccc(Nc4ccc(OCCN5CCOCC5)cc4)n3)c2)c1`, 1%.
The figure for `Nn1c(=O)oc2ccc(Cl)cc2c1=O` is 4%; for `CC(C)C(C)(C#N)NC(=O)CSc1nc2ccc([N+](=O)[O-])cc2s1` (configuration not stated) it is 0%; for `CN(C)CCN(Cc1ccccc1-c1ccc(CNCCc2ccccc2)cc1)C(=O)NC1CCCCC1.O=C(O)C(F)(F)F` it is 98%.
For `Cc1ccc2c(=NN=Cc3cccc(Cl)c3)cc(C)[nH]c2c1`, the Inhibition was found to be 50%.
As for `Cc1[nH]c(C)c(-c2ccc(OCCSc3ccncc3)cc2)c(=O)c1Br`, the figure is 0%; as for `COc1ccc2[nH]c(C)cc(=NN=Cc3ccc(Cl)cc3)c2c1`, 2%.
The figure for `Cc1ncc([N+](=O)[O-])n1CCOC(=O)NC(Nc1ccc(Br)cc1)C(Cl)(Cl)Cl` (configuration not stated) is 0%; for `CCCCNc1nc(NCCCC)c2c(C)c(Cc3ccccc3)c(NCCCC)nc2n1.Cl` it is 69%; for `CNC(=O)NC1=NC(C)(C)N(OCc2ccc(Cl)c(Cl)c2)C(NC(=O)NC)=N1` it is 1%.
As for `CC(=O)Nc1ccc(CN2CCC(NC(=O)c3ccc(-c4ccc(N(C)C)cc4)s3)CC2)cc1.O=C(O)C(F)(F)F`, the figure is 20%; as for `CC(C)(C)c1cc([N+](=O)[O-])cc(C(=O)Nc2ccccc2C(F)(F)F)c1O`, 74%.
On to `CN1CCCN(Cc2ccc(-c3ccc(NC(=O)c4cccc(C#N)c4)cc3)cc2)CC1.O=C(O)C(F)(F)F`, for which the Inhibition is recorded as 46%.
On to `Cc1ccc(-c2ccc3c(c2)C=C(C(=O)NC2CCN(CCNC(=O)c4cccc(C(F)(F)F)c4)CC2)CCC3)cc1.O=C(O)C(F)(F)F`, for which the Inhibition came to 25%.
The figure for `CC(C)CNCc1ccc(-c2cccc(CN(C(=O)NCCc3ccccc3)C3CCN(Cc4ccccc4)CC3)c2)cc1.O=C(O)C(F)(F)F` is 91%.
